The text below walks through data of PubChem BioAssay AID504444 (National Center for Advancing Translational Sciences (NCATS), 2011).

Out of some 360,000 compounds screened, about 7,500 (2.1%) were called active. A call without a number means that no potency is given here. Inconclusive results (about 20%) are left out. The call rests on the fitted dose curve; in most records, active means well fitted inhibition curve with a large enough effect; inconclusive means small, poorly fitted or top-dose-only effect, or effect the other way; inactive means flat fitted curve, though single readings scatter. The full list was thinned out, with actives kept by preference.
Potency means the concentration at half of the fitted maximal effect.

This test is described as follows: Nrf2 qHTS screen for inhibitors. Further: nearly all actives have a fitted effect of over 60% in size. Particulars: A549 ARE-Fluc reporter, luciferase luminescence, 18-24 h; series mostly up to 46 µM. In short, it runs like this:
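In this cell-based qHTS, ARE-driven firefly luciferase in A549 cells reports Nrf2 activity; the luminescent signal after BugLite lysis is the measured value, with a prior CellTiter-Fluor read for cell health.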
Take `Cc1nnc2n1N=C(c1ccccc1)CS2`: the Potency result was “inactive”.
`CCn1nccc1C(=O)Nc1ccc(Cl)c(Cl)c1`: the Potency entry is “inactive”.
With `Oc1ccc(Cl)cc1C1C=C(c2ccc3c(c2)OCO3)NC(c2c(F)cccc2Cl)N1` (stereo not drawn), the Potency result was “inactive”.
As to `CC1(C)Cc2c(cnn2-c2cccc(F)c2)C(NC(=O)c2cc[n+]([O-])cc2)C1` (stereo not drawn), the Potency result was “inactive”.
With `CCOc1cc(N2CCOCC2)c(OCC)cc1NC(=O)COc1cccc2cccnc12`, the Potency is 20.6 µM (active).
For the molecule `CCOc1ccc(-c2cc3nc(C4CCN(C(=O)OC(C)(C)C)CC4)c(C(=O)Nc4cccc(CC)c4)cn3n2)cc1`, the Potency result is “inactive”.
Take `CCC(=O)N1CCc2cc(S(=O)(=O)NC(Cc3ccccc3)C(=O)NCc3ccccc3)ccc21` (stereo not drawn): the Potency entry was “inactive”.
As to `Cc1ccc(S(=O)(=O)N2CCC(C(=O)N3CCCCCCC3)CC2)cc1`, the Potency entry is “inactive”.
Under `COc1ccc(NS(=O)(=O)c2ccc3oc(SCC(N)=O)nc3c2)cc1` stands 23.1 µM (active); under `CC(=O)c1ccc(N2CCN(C(=O)c3ccc(Cl)c(S(=O)(=O)NC4CC4)c3)CC2)c(F)c1`, “inactive”; under `COC(=O)c1c(NC(=O)c2ccc(Cl)c(Cl)c2)sc2c1CCCC2`, “inactive”.
The result for `COc1cccc(CNC(=O)CSc2c3c(nc4cc(Cl)ccc24)CCCC3)c1` reads “inactive”; that for `Cc1ccc(-c2cc(C(F)(F)F)c(C#N)c(SCC(=O)Nc3ccccc3)n2)cc1`, “inactive”; that for `COc1ccccc1CNC(=O)C(Cc1ccccc1)NS(=O)(=O)c1ccc2c(c1)oc(=O)n2C` (stereo not drawn), “inactive”.
Consider `Cc1ccc(NC(=O)c2ccc(Cl)nc2)cc1S(=O)(=O)N1CCOCC1`, for which the Potency result is “inactive”.
In the case of `COC(=O)[C@@]1(C)[C@H]2C(=O)N(Cc3ccccc3)C(=O)[C@H]2[C@H]2CN=C(SCC3CC3)N21`, the Potency result is “inactive”.
`O=c1[nH]c(=O)c2nc3ccccc3nc2[nH]1`: the Potency result was “inactive”.
For `OC(COc1ccccc1)CN1CCN(c2cccc(Cl)c2)CC1` (stereo not drawn), the Potency result was “inactive”.
For the molecule `COc1cccc(/C=N/NC(=O)c2[nH]nc3c2CCc2ccccc2-3)c1O`, the Potency result is “inactive”.
As for `COc1ccc(C(CNC(=O)c2ccc(S(=O)(=O)Nc3ccccc3C)cc2)N2CCOCC2)cc1` (stereo not drawn), the Potency entry was “inactive”.
Under `CCOC(=O)C1CCN(C(=O)CSc2c3c(nc4ccc(Cl)cc24)CCCC3)CC1` stands “inactive”; under `Cc1cc(C)c(-c2csc(NC(=O)CCCc3nc4ccccc4c(=O)[nH]3)n2)c(C)c1`, 9.2 µM (active).
Regarding `Cc1cc2c(cc1C)C(c1cccc(OC(C)C)c1)CC(=O)N2` (stereo not drawn), the Potency is 16.4 µM (active).
As for `Cc1cc(C(=O)N/N=C/c2cc([N+](=O)[O-])cc(C)c2O)n[nH]1`, the Potency entry was “inactive”.
As for `CC(C)N(C(=O)COC(=O)c1ccccc1C(=O)N1CCN(c2ccc(F)cc2)CC1)C(C)C`, the Potency entry was “inactive”.
With `O=C(Nc1c(Br)cc2c(c1Br)Cc1cc([N+](=O)[O-])ccc1-2)C(Cl)Cl`, the Potency entry was “inactive”.
As for `COc1ccc(NS(=O)(=O)c2ccc(C(=O)Nc3c(C)n(C)n(-c4ccccc4)c3=O)cc2)cc1`, the Potency entry is “inactive”.
With `COc1ccc(C(=O)C[n+]2ccc(C)cc2)cc1`, the Potency result is “inactive”.
In the case of `CN(C)CCNC(=O)Nc1cccc(Cl)c1Cl`, the Potency result is “inactive”.
Turning to `O=C(COC(=O)C1CCCO1)Nc1nc(-c2ccc(F)cc2)cs1` (stereo not drawn), the Potency entry was “inactive”.
As to `CCCOc1ccc(C(=O)Nc2ccc3oc(-c4cccc(Cl)c4Cl)nc3c2)cc1`, the Potency was 5.8 µM (active).
As for `COc1ccc(NS(=O)(=O)c2ccc(NC(=O)c3ccc(N(C)S(C)(=O)=O)cc3)cc2)cc1`, the Potency is 16.4 µM (active).
The result for `NC(=S)NN=C1CCCC(C(F)(F)F)C1` (stereo not drawn) reads “inactive”; that for `CCOCCCNC(=O)c1cn(CC)c2ccc(S(=O)(=O)N3CCc4ccccc4C3)cc2c1=O`, “inactive”.
For the molecule `COc1cccc(CC(=NO)c2cccc(OC)c2)c1`, the Potency entry was “inactive”.
Consider `CC1=CC(C)(C)N(C(=O)CSc2nccn2C)c2cc(C)ccc21`, for which the Potency result was “inactive”.
Consider `Cc1sc2nc(CC(N)=O)[nH]c(=O)c2c1-c1ccccc1`, for which the Potency entry is “inactive”.
For the molecule `CCn1cc2nc(SCc3cccc(F)c3)n(CCc3ccccc3)c(=O)c2n1`, the Potency was 23.1 µM (active).
For `Cc1ccccc1-n1c(=O)c2ccccc2n(Cc2ccc(F)cc2)c1=O`, the Potency result was “inactive”.
With `O=C1C=C(c2cccc(Cl)c2O)C[C@@H](c2ccc(F)cc2)C1`, the Potency result was “inactive”.
For `Cc1ccc(CNC(=O)c2cc(-c3ccccc3C)n(CC3CC(c4cccc([N+](=O)[O-])c4)=NO3)n2)cc1` (stereo not drawn), the Potency entry is “inactive”.
For `N#Cc1nc(Cc2cccc3ccccc23)oc1NCc1ccc2c(c1)OCO2`, the Potency entry is “inactive”.
As to `NC(=O)c1c(NC(=O)CSc2nc(N)cc(=O)[nH]2)sc2c1CCCC2`, the Potency result was “inactive”.
In the case of `CSc1ccc(CN2C(=O)NC3(CCCCCC3)C2=O)cc1`, the Potency is 18.4 µM (active).
Regarding `O=C(CCCCCCCC(=O)N1CCCCC1)N1CCCCC1`, the Potency result is “inactive”.
On to `CC1=C(C(=O)NC2CC(C)(C)Cc3c2cnn3-c2ccc(C)cc2)OCCO1` (stereo not drawn), for which the Potency entry was “inactive”.
For the molecule `CC(=O)c1cccc(NC(=O)c2nc(-c3ccccc3)n(-c3cccc(C)c3)n2)c1`, the Potency was 18.4 µM (active).
Under `Cc1ccc(S(=O)(=O)N2CCN(c3nc(-n4cnc5ccccc54)nc4ccccc34)CC2)cc1` stands “inactive”; under `CCOc1ccc(NC(=O)CCC(=O)N/N=C/c2ccc([N+](=O)[O-])s2)cc1`, “inactive”; under `Nc1ccc2c(c1)C(=Cc1cccnc1)c1ccccc1-2`, “inactive”.
Take `CCOc1ccc2oc(=O)cc(CN3CCN(C(=O)c4ccc(F)cc4)CC3)c2c1`: the Potency result was “inactive”.
For `CC(C)Oc1ccc(CCC(=O)NNC(=S)NCc2ccccc2)cc1`, the Potency result was “inactive”.
For the molecule `Cc1cccc(C=CC(=O)c2ccc(Cl)cc2)c1`, the Potency entry is “inactive”.
With `C=CC[C@H](CC(=O)OC(C)(C)C)C(=O)OC[C@H]1CCCN1C(=O)[C@H](CC=C)CC(=O)N(CCO)Cc1ccccc1`, the Potency result is “inactive”.
Turning to `CN(C)S(=O)(=O)c1ccc(Oc2ccc(S(=O)(=O)N(C)C)cc2)cc1`, the Potency is 13 µM (active).
Regarding `COc1ccc(NS(=O)(=O)c2cc(C(=O)Nc3ccccc3C(=O)O)ccc2C)cc1`, the Potency entry was “inactive”.
As for `CC(=O)Nc1nc2ccccc2n1Cc1ccc(C)cc1`, the Potency was 18.4 µM (active).
Under `CCOc1ccc(N(CC(=O)Nc2ccccc2F)S(=O)(=O)c2c(C)[nH]c(=O)[nH]c2=O)cc1` stands “inactive”; under `Cc1ccc(N2C(=O)N3[C@@H]4c5ccccc5OC[C@@H]4[C@@H](c4ccccc4)[C@@]3(C)C2=O)cc1`, “inactive”.
For `c1ccc(C(=NNc2nc3ccccc3s2)c2ccccn2)cc1`, the Potency is 9.2 µM (active).
Turning to `CC1C(C)N(C(=O)CCl)c2ccccc2N1C(=O)CCl` (stereo not drawn), the Potency is 18.4 µM (active).
Consider `COc1ccc(S(=O)(=O)N2CCCCC2)cc1NC(=O)COc1ccccc1`, for which the Potency entry was “inactive”.
The result for `COc1ccc2c(C)c(CCC(=O)NCc3ccc(OC)c(OC)c3)c(=O)oc2c1` reads “inactive”.
